Assay results as given in PubChem BioAssay (Tox21).
Records with an inconclusive call do not appear. The source made the active and inactive calls. Unless noted, calls follow the shape of the full dose curve.

What was measured:
[1] = qHTS assay to identify small molecule antagonists of the estrogen receptor beta (ER-beta) signaling pathway - cell viability counter screen (AID 1259382; active = well fitted curve in the direction sought with a large enough effect in the repeat runs; an effect the other way counts as inactive or inconclusive;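 also: HEK293T cells carrying ER-beta-UAS-bla reporter stimulated with estradiol; series mostly up to about 92 µM; nearly all actives have a fitted effect of over 55% in size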)
Procedure, shortened: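 Luminescent ATP read-out (CellTiter-Glo, 30 min, RT) taken in the same wells as the bla reporter assay. HEK293T ER-beta-UAS-bla cells in 2% charcoal-stripped FBS were exposed to compounds with 1nM E2 for 16 hr at 37C.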

[2] = qHTS assay to identify small molecule agonists or antagonists of the thyroid stimulating hormone receptor (TSHR) signaling pathway - wild type cell line counter screen (AID 1259384)
Procedure, shortened: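 Wild-type HEK293 cells were plated 18 h at 37 C/5% CO2, pin-dosed with compound plus Ro20-1724 medium, held 30 min at room temperature, then given cAMP-d2 and anti-cAMP-cryptate; fluorescence was read after 1 h. Fifteen concentrations, triplicate.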

[3] = molecular target: Thyrotropin receptor (Homo sapiens) (UniProt P16473); assay: qHTS assay to identify small molecule antagonists of the thyroid stimulating hormone receptor (TSHR) signaling pathway (AID 1259385); also: nearly all actives have a fitted effect of over 20% in size
Thyrotropin receptor (Homo sapiens), sequence (P16473 whole entry, looked up): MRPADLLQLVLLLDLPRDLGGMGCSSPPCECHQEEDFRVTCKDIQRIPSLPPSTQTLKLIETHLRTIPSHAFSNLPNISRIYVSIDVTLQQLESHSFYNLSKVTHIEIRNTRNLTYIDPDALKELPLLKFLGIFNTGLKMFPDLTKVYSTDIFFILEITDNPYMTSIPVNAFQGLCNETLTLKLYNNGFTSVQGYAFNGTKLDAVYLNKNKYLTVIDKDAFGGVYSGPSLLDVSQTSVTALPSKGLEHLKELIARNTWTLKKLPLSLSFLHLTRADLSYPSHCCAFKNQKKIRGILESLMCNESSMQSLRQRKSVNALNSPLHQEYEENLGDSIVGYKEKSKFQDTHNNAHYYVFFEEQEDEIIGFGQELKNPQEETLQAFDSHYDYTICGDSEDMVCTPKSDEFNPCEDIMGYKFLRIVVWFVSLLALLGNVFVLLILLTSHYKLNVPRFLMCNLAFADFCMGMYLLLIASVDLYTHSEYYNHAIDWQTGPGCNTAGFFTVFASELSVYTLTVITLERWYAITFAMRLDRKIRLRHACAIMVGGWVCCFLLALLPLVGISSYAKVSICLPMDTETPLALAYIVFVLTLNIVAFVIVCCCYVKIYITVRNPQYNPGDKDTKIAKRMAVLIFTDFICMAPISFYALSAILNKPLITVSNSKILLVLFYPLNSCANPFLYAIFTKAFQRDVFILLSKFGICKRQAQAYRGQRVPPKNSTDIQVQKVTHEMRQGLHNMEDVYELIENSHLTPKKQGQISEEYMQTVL
Procedure, shortened: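 TSHR-HEK293 cells were plated and held 18 h at 37C/5% CO2, then given compound plus Ro20-1724 and stimulated with TSH at 1.5 ng/mL final. After 30 min at room temperature, cAMP was detected with cAMP-d2/anti-cAMP-cryptate (1 h) by fluorescence.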

[4] = qHTS assay to identify small molecule agonists of the estrogen receptor alpha (ER-alpha) signaling pathway in the presence of an antagonist - cell viability counter screen (AID 1259386; active = well fitted curve in the direction sought with a large enough effect in the repeat runs; an effect the other way counts as inactive or inconclusive;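 also: cells exposed to compounds for 22 h at 37 °C before the viability read; nearly all actives have a fitted effect of over 30% in size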; also: potency is read from the fitted curve at half-maximal effect; as to activity change, negative = cytotoxicity: series mostly up to about 92 µM)
Procedure, shortened: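 Read-out: CellTiter-Fluor fluorescence after 1hr reagent incubation, measured in the same wells as the luciferase readout. VM7Luc4E2 cells were exposed to 15 compound concentrations with 10.0nM ICI-182,780 for 22hr at 37C.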

[5] = molecular target: Progesterone receptor (Homo sapiens) (UniProt P06401); assay: qHTS assay to identify small molecule agonists of the progesterone receptor (PR) signaling pathway (AID 1346784); also: nearly all actives have a fitted effect of over 30% in size; also: potency is read from the fitted curve at half-maximal effect
Progesterone receptor (Homo sapiens), sequence (P06401 whole entry, looked up): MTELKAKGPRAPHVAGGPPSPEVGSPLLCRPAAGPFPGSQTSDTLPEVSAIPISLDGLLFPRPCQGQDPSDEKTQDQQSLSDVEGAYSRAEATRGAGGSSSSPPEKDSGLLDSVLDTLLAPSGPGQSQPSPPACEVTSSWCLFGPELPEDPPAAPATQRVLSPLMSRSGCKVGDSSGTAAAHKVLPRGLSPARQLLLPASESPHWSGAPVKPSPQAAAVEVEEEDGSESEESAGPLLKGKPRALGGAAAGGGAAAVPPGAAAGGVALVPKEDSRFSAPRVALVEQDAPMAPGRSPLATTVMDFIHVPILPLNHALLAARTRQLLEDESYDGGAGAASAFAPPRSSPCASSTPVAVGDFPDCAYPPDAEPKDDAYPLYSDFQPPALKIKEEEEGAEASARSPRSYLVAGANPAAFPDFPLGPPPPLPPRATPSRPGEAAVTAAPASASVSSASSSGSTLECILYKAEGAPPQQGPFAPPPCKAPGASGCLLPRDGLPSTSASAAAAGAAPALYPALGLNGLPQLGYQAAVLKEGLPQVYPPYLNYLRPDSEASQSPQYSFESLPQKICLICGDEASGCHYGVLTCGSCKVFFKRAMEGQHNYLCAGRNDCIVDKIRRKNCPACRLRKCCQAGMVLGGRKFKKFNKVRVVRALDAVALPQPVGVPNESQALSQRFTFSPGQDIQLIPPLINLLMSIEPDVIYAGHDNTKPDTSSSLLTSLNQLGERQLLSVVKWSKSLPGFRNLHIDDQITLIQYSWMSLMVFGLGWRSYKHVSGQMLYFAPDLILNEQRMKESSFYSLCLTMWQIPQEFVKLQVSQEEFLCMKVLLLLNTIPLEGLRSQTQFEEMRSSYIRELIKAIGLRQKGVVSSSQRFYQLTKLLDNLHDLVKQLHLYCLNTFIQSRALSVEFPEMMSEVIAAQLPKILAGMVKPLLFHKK
Procedure, shortened: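 Fluorescence from LiveBLAzer B/G FRET substrate cleavage (2 hr, RT) reported PR activation in PR-UAS-bla HEK 293T cells treated 16 hr at 37C/5% CO2 with compounds; medium contained 2% charcoal-stripped FBS.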

[6] = molecular target: Progesterone receptor (Homo sapiens) (UniProt P06401); assay: qHTS assay to identify small molecule antagonists of the progesterone receptor (PR) signaling pathway (AID 1346795; active = well fitted inhibition curve with a large enough effect in the signal ratio in the repeat runs, not every such curve was filed as active; the % refers to the signal ratio)
Procedure, shortened: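 Fluorescence intensity measured 2 hr after adding beta-lactamase FRET substrate to PR-UAS-bla HEK293T cells that had been co-treated 16 hr with compound and 1 nM R5020 (final concentration) in 2% charcoal-stripped FBS.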

[7] = qHTS assay to identify small molecule antagonists of the progesterone receptor (PR) signaling pathway - cell viability counter screen (AID 1346798; active = well fitted curve in the direction sought with a large enough effect in the repeat runs; an effect the other way counts as inactive or inconclusive; also: series mostly up to about 92 µM; nearly all actives have a fitted effect of over 50% in size)
Procedure, shortened: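 CellTiter-Glo luminescence; PR-UAS-bla HEK293T, 3,000 cells/well; compound + R5020, 16 hr, 37C/5% CO2; 30 min RT before read.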

[8] = qHTS assay to identify small molecule agonists of the progesterone receptor (PR) signaling pathway - cell viability counter screen (AID 1346799); also: nearly all actives have a fitted effect of over 45% in size
Procedure, shortened: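 In parallel with the beta-lactamase readout, cytotoxicity toward PR-UAS-bla HEK293T cells was measured by CellTiter-Glo luminescence following 16 hr compound incubation in 2% charcoal-stripped FBS medium.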

[9] = molecular target: Estrogen receptor (Homo sapiens) (UniProt P03372); assay: qHTS assay to identify small molecule agonists of the estrogen receptor alpha (ER-alpha) signaling pathway in the presence of an antagonist (AID 1259383); also: top concentration of the series differs between compounds; nearly all actives have a fitted effect of over 15% in size
Estrogen receptor (Homo sapiens), sequence (P03372 whole entry, looked up): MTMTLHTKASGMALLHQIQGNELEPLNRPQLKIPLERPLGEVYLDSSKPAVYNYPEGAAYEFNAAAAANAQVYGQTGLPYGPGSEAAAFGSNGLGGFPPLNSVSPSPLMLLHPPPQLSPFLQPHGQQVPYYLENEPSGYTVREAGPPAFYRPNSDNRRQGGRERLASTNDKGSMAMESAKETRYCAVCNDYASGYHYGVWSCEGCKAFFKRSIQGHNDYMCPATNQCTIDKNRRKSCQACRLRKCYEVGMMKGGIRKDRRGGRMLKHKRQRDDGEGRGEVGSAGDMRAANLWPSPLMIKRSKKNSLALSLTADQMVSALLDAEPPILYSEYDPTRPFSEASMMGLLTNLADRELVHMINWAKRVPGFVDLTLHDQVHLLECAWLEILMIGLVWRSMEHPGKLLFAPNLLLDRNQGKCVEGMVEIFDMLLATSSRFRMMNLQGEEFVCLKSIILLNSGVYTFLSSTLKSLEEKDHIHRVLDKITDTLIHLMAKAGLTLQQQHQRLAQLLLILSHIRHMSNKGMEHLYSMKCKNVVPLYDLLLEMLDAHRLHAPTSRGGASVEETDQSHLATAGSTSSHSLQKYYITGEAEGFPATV
Procedure, shortened: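 Luciferase luminescence (ONE-Glo, 30min at room temperature) measured in VM7Luc4E2 cells after 22hr compound exposure at 15 concentrations, with 10.0nM ICI-182,780 final present; cells express endogenous ER-alpha and carry four EREs upstream of luciferase.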
% is scaled to controls: 0 for no effect and ±100 for the full control effect.

CO/N=C(/C(=O)N[C@@H]1C(=O)N2C(C(=O)O)=C(Cn3nnc(C)n3)CS[C@H]12)c1csc(N)n1
inactive: outcome [1] | outcome [2] | outcome [3] | Potency [4] | Potency [5] | Potency [6] | Potency [7] | Potency [8]

CCNC(=O)NCCCOc1cccc(CN2CCCCC2)c1
inactive: outcome [1] | outcome [9] | Potency [4] | Potency [5] | Potency [6] | Potency [7] | Potency [8]

O=C(O)C(=O)Nc1cccc(-c2nn[nH]n2)c1
inactive: outcome [1] | outcome [2] | outcome [3] | Potency [4] | Potency [5] | Potency [6] | Potency [7] | Potency [8]

CCC(=O)c1ccc(O)cc1
inactive: outcome [1] | outcome [9] | Potency [4] | Potency [5] | Potency [6] | Potency [8]

O=C(O)c1c(Cl)ccc(Cl)c1Cl
inactive: outcome [1] | outcome [9] | Potency [4] | Potency [5] | Potency [6] | Potency [8]

C=C(C)[C@@H]1CC[C@@H](C)C[C@@H]1O
inactive: outcome [1] | outcome [2] | outcome [3] | Potency [4] | Potency [6] | Potency [7] | Potency [8]

CCCCOC(=O)C(=O)OCCCC
inactive: outcome [1] | Potency [4] | Potency [5] | Potency [6] | Potency [7] | Potency [8]

C=C(C)C(=O)OCCCCCCOC(=O)C(=C)C
inactive: outcome [1] | outcome [2] | Potency [4] | Potency [6] | Potency [7] | Potency [8]

C/C=C(\C)C(=O)OCC/C=C\CC
inactive: outcome [1] | outcome [3] | Potency [4] | Potency [5] | Potency [6] | Potency [8]

SCCSCCS
inactive: outcome [1] | outcome [3] | Potency [4] | Potency [5] | Potency [6] | Potency [7] | Potency [8]

O=S(=O)(O)c1cc(O)ccc1O
inactive: outcome [1] | outcome [2] | Potency [4] | Potency [6] | Potency [7] | Potency [8]

CCC1Nc2cc(Cl)c(S(N)(=O)=O)cc2S(=O)(=O)N1 (stereo not drawn)
inactive: outcome [1] | outcome [2] | outcome [3] | Potency [4] | Potency [5] | Potency [7] | Potency [8]

CCCCCCCCCOCC1CO1 (stereo not drawn)
inactive: outcome [1] | outcome [2] | outcome [3] | Potency [4] | Potency [5] | Potency [7] | Potency [8]

COc1ccc(N=Nc2cc(C)c(N=Nc3ccc(S(=O)(=O)O)cc3)cc2OC)cc1
active: Potency [4] 27.3 µM
inactive: outcome [1] | outcome [2] | Potency [5] | Potency [7] | Potency [8]

CCCCCCCCCCCCCCCC(=O)NCCO
inactive: outcome [1] | outcome [2] | outcome [3] | Potency [4] | Potency [6] | Potency [7] | Potency [8]

CCOC(=O)CC(CC(=O)OCC)(OC(C)=O)C(=O)OCC
inactive: outcome [1] | Potency [4] | Potency [5] | Potency [6] | Potency [7] | Potency [8]

CC1(N)CCC(C(C)(C)N)CC1 (stereo not drawn)
inactive: outcome [1] | outcome [2] | outcome [3] | Potency [4] | Potency [6]

C[C@H](CCC(=O)NCC(=O)O)[C@H]1CC[C@H]2[C@@H]3[C@H](O)C[C@@H]4C[C@H](O)CC[C@]4(C)[C@H]3C[C@H](O)[C@]12C
inactive: outcome [1] | outcome [3] | Potency [4] | Potency [5] | Potency [6] | Potency [7] | Potency [8]

O=c1cc(O)c(Cl)c[nH]1
inactive: outcome [1] | outcome [3] | Potency [4] | Potency [7] | Potency [8]

Nc1cc(S(=O)(=O)O)ccc1S(=O)(=O)O
inactive: outcome [1] | outcome [2] | outcome [3] | Potency [4] | Potency [6] | Potency [8]

CCCCCCCC[Si](OCC)(OCC)OCC
inactive: outcome [1] | Potency [4] | Potency [5] | Potency [6] | Potency [7] | Potency [8]

C=CCOc1cc(Cl)ccc1C(=O)NCCN(CC)CC
inactive: outcome [1] | outcome [3] | Potency [4] | Potency [5] | Potency [6] | Potency [7] | Potency [8]

CC(C)c1ccccc1O
inactive: outcome [1] | outcome [3] | Potency [4] | Potency [5] | Potency [6] | Potency [8]

C[C@@H]1C[C@H]2[C@@H]3C[C@H](F)C4=CC(=O)C=C[C@]4(C)[C@@]3(F)[C@@H](O)C[C@]2(C)[C@@]1(O)C(=O)CO
active: Potency [5] 5.96 µM
inactive: outcome [1] | outcome [2] | outcome [3] | Potency [4] | Potency [7] | Potency [8]

Nc1c(NC/C=C\COc2cc(CN3CCCCC3)ccn2)c(=O)c1=O
inactive: activity change, negative = cytotoxicity [1] 0.149% [at 19 µM] | cAMP activity change [2] -0.455% [at 18.9 µM] | activity change, negative = inhibition [3] -4.41% [at 19 µM] | activation [5] 1.78% [at 19 µM] | activity change, negative = inhibition [6] 9.62% [at 18.9 µM] | activity change, negative = cytotoxicity [7] 4.14% [at 18.9 µM] | activity change, negative = cytotoxicity [8] -2.25% [at 19 µM]

COc1ccc(OC)c(NC(=O)CC(C)=O)c1
inactive: outcome [1] | Potency [4] | Potency [5] | Potency [6] | Potency [7] | Potency [8]
